The record followed here is ChEMBL document CHEMBL1961873, “Compounds: GSK PKIS; Assays: Nanosyn kinase panel” (2012).

In test [1] the target is Serine/threonine-protein kinase pim-2 (Homo sapiens) (UniProt Q9P1W9). Particulars: at 1 µM.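 Note: each value is a mean of the inhibition measurements against the kinase.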
Test [2] concerns the target Serine/threonine-protein kinase pim-3 (Homo sapiens) (UniProt Q86V86). Particulars: at 0.1 µM.
Test [3] has the same target. Particulars: at 1 µM.
Test [4] concerns the target T1, MAP kinase-activated protein kinase 5 (Homo sapiens) (UniProt Q8IW41).
T1 sequence (whole entry): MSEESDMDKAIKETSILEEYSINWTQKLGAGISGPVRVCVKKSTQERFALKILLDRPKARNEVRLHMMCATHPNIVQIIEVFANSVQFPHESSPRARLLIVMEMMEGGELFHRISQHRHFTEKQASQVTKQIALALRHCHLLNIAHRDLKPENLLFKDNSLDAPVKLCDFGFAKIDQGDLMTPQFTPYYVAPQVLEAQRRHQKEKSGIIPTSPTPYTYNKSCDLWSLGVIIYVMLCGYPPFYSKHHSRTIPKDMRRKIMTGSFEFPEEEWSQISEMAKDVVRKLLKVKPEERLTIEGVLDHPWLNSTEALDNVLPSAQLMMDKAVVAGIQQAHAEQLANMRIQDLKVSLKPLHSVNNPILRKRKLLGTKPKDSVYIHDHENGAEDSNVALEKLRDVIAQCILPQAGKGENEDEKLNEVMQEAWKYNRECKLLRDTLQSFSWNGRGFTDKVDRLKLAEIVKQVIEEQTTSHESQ
Particulars: at 0.1 µM.

The target of test [5] is T1, MAP kinase-activated protein kinase 5 (Homo sapiens). Particulars: at 1 µM.
Test [6] addresses Serine/threonine-protein kinase SIK1 (Homo sapiens) (UniProt P57059). The conditions noted are these: at 0.1 µM.
For test [7] the target is unchanged. The conditions noted are these: at 1 µM.
The target of test [8] is Serine/threonine-protein kinase SIK2 (Homo sapiens) (UniProt Q9H0K1). The conditions noted are these: at 0.1 µM.
Test [9] shares this target. Particulars: at 1 µM.
The target in test [10] is T2, Serine/threonine-protein kinase TBK1 (Homo sapiens) (UniProt Q9UHD2).
T2 sequence (whole entry): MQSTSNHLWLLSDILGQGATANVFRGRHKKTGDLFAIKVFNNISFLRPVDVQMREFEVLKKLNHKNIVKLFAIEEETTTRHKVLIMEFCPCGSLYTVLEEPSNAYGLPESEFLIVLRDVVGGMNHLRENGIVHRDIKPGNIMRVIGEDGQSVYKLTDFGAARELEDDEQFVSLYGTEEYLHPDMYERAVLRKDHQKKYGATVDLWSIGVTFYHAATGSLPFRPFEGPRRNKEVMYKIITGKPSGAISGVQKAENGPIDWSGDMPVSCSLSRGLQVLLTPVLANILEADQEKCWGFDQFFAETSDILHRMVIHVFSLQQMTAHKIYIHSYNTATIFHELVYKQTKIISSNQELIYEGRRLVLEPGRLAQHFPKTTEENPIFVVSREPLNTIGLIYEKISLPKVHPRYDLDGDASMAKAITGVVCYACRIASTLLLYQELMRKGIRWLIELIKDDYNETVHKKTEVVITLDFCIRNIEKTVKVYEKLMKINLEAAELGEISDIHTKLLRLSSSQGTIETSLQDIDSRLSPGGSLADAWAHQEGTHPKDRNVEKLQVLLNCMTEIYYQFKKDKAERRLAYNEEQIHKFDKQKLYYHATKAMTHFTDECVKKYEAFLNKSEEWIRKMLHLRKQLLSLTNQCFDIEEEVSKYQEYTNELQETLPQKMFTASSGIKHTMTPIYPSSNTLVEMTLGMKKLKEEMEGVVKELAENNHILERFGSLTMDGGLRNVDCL
The conditions noted are these: at 0.1 µM.

In test [11] the target is T2, Serine/threonine-protein kinase TBK1 (Homo sapiens). The conditions noted are these: at 1 µM.
The target in test [12] is T3, Testis-specific serine/threonine-protein kinase 1 (Homo sapiens) (UniProt Q9BXA7).
T3 sequence (whole entry): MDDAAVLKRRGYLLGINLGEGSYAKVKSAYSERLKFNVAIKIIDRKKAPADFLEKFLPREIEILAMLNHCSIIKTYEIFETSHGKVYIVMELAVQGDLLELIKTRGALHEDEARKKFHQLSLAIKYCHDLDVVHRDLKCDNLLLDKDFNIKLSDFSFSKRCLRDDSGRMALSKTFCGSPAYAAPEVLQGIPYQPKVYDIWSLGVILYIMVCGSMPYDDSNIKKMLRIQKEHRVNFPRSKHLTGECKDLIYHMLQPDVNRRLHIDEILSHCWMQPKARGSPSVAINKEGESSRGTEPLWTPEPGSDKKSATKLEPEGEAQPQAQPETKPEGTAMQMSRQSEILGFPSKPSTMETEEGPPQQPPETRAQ
The conditions noted are these: at 0.1 µM.

The target in test [13] is T3, Testis-specific serine/threonine-protein kinase 1 (Homo sapiens). Particulars: at 1 µM.
The target of test [14] is T4, Testis-specific serine/threonine-protein kinase 2 (Homo sapiens) (UniProt Q96PF2).
T4 sequence (whole entry): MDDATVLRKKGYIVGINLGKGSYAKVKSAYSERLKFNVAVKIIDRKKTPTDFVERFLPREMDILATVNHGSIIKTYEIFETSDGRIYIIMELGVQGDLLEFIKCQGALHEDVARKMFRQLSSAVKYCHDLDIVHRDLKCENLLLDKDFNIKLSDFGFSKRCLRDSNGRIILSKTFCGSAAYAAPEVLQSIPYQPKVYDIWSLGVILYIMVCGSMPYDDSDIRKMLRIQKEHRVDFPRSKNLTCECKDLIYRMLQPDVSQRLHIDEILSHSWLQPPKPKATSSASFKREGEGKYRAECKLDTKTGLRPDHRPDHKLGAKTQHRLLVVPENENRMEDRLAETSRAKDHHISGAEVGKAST
The conditions noted are these: at 0.1 µM.

The target in test [15] is T4, Testis-specific serine/threonine-protein kinase 2 (Homo sapiens). Particulars: at 1 µM.
In test [16] the target is Casein kinase I isoform alpha (Homo sapiens) (UniProt P48729). The conditions noted are these: at 0.1 µM.
For test [17] the target is unchanged. The conditions noted are these: at 1 µM.
For test [18], the target named is Casein kinase I isoform gamma-1 (Homo sapiens) (UniProt Q9HCP0). The conditions noted are these: at 0.1 µM.
For test [19] the target is unchanged. The conditions noted are these: at 1 µM.
Test [20] deals with Casein kinase I isoform gamma-2 (Homo sapiens) (UniProt P78368). Particulars: at 0.1 µM.

SMILES strings stand for the structures.

Sequence of Serine/threonine-protein kinase SIK2 (Homo sapiens) (Q9H0K1 whole entry, looked up): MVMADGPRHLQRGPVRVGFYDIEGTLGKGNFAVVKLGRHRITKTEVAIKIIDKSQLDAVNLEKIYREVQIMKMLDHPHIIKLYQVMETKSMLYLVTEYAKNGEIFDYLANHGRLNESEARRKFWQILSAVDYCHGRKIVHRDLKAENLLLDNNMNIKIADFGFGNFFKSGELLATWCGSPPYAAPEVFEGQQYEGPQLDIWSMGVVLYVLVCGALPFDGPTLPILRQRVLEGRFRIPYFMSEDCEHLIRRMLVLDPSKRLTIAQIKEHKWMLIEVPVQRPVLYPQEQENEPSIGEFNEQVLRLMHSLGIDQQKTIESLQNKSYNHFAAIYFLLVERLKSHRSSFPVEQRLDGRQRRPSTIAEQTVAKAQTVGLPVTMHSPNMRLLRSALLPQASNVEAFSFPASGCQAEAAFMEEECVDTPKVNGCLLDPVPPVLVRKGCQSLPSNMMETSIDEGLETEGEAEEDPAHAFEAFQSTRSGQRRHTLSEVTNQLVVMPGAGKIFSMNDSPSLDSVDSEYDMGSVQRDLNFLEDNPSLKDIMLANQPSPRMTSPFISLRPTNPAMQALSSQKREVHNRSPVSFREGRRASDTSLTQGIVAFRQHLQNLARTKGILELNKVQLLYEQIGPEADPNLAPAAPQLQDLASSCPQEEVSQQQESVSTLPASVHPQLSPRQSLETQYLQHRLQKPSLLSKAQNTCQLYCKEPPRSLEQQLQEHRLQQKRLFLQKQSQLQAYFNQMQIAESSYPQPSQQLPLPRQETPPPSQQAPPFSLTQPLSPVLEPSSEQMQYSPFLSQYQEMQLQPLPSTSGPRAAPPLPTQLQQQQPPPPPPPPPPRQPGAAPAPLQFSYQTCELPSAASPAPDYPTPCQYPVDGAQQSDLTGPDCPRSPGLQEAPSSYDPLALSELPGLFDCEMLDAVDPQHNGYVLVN
Sequence of Casein kinase I isoform alpha (Homo sapiens) (P48729 2-337 limits assumed): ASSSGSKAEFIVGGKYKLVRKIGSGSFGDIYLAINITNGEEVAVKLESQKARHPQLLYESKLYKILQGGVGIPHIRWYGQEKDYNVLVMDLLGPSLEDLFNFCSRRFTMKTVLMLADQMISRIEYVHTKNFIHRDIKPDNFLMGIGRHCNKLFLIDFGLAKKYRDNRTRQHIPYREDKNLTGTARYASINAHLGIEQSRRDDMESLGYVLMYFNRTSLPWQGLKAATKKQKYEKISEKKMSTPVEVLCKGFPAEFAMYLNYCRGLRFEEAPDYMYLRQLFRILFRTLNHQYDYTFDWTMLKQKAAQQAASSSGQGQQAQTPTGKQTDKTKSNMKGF
Sequence of Serine/threonine-protein kinase SIK1 (Homo sapiens) (P57059 whole entry): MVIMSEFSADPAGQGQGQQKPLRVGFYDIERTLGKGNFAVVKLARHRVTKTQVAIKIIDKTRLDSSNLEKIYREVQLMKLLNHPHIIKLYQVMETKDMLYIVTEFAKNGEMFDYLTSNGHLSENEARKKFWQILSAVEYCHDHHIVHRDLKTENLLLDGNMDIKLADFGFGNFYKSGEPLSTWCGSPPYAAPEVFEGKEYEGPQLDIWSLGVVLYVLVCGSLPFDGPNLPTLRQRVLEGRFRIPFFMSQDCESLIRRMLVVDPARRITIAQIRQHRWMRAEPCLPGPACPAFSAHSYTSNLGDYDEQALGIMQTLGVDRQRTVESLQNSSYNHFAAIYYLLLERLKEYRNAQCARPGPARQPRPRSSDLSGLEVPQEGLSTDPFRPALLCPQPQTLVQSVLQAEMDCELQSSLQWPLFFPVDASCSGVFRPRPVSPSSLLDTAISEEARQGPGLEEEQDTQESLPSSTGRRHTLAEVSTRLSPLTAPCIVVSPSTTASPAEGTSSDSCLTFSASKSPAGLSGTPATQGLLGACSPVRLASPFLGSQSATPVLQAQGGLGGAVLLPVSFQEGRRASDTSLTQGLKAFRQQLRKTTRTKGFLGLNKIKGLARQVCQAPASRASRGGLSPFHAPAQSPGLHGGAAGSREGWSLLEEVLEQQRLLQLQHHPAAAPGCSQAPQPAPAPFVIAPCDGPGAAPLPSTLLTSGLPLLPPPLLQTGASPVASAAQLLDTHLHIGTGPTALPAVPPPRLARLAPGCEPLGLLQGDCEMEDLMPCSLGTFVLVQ
Sequence of Casein kinase I isoform gamma-1 (Homo sapiens) (Q9HCP0 whole entry, looked up, canonical isoform): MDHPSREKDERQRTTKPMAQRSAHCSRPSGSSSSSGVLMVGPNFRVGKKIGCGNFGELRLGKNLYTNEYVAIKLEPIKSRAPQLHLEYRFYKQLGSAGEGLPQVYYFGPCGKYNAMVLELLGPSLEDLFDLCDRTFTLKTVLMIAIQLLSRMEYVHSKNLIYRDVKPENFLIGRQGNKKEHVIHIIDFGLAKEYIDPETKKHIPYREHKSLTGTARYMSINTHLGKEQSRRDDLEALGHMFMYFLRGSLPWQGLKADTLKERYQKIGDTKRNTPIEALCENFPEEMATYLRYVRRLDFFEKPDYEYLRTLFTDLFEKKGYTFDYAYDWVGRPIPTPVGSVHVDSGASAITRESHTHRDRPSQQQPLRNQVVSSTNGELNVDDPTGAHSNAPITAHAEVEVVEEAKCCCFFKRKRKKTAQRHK
Sequence of Serine/threonine-protein kinase pim-2 (Homo sapiens) (Q9P1W9 whole entry, looked up): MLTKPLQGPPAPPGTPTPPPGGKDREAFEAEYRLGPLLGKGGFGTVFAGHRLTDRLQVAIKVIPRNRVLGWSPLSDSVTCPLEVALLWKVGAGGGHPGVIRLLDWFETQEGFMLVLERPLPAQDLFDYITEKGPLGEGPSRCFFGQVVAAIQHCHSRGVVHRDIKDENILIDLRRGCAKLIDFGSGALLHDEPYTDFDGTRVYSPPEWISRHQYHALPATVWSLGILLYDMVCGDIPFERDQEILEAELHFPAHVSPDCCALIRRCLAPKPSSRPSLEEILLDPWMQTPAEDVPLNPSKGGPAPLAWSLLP
Sequence of Casein kinase I isoform gamma-2 (Homo sapiens) (P78368 whole entry, looked up, canonical isoform): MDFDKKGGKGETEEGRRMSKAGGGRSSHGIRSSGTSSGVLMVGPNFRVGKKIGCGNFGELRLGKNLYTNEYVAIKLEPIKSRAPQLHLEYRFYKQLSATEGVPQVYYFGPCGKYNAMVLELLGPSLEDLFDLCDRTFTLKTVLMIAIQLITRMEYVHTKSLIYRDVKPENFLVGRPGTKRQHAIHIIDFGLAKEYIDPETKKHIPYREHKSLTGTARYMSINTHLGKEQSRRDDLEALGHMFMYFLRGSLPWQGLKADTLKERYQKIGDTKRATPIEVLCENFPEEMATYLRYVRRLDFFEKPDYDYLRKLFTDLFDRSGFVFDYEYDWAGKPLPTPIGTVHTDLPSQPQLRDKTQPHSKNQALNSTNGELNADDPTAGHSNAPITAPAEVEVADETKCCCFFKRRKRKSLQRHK

What is called inhibition is the relative decrease from the control value, in per cent. In the case of `CCCN1CCCC(c2ccc(Nc3nc(Nc4cc(F)ccc4C(N)=O)c4cc[nH]c4n3)c(OC)c2)C1` (stereo not given), the inhibition was found to be 7.35% in test [1]; 4.99% in test [2]; 40.8% in [3]; 5.81% in test [4]; 33.2% in [5]; 6.07% in test [6]. Also, the inhibition in [7] worked out at 10.2%; in test [8], 2.41%; in test [9], 11%; in test [10], 4.22%; in test [11], 11.5%; in test [12] it was 81%. Further, the inhibition came out at 92.6% in test [13]; 62.5% in test [14]; 86% in test [15]; 44.3% in [16]; 78.5% in [17]; 36.1% in test [18]. Besides, the inhibition in test [19] is 78%; in [20], 29.6%.

In the case of `NC(=O)c1sc(-n2cnc3ccccc32)cc1OCc1ccccc1Br`, the inhibition in [1] was 0.78%; in test [2], -1.03%; in [3], 3.81%; in test [4] it was 1.15%; in test [5], 0.91%; in test [6] it was 4.47%. Also, the inhibition in test [7] amounted to 13.6%; in test [8], 3.55%; in test [9], 9.83%; in [10], 0.38%; in test [11], 2.68%; in test [12], 3.19%. The inhibition in [13] was 4.53%; in [14], 0.6%; in test [15], 1.24%; in test [16], 2.22%; in test [17], 7.23%; in [18], 3.55%. Also, the results for the inhibition in [19] and in test [20] were 5.15% and 3.34%, respectively.

With `COc1cc2ncn(-c3cc(OCc4ccccc4S(C)(=O)=O)c(C#N)s3)c2cc1OC`, the inhibition in test [1] was 1.39%; in test [2] it was -0.4%; in test [3] it was -0.82%; in [4] it was 0.7%; in [5] it was -0.19%; in test [6], 16.1%. The inhibition in [7] was 61%; in test [8], 21.9%; in [9] it was 69.4%; in test [10], 64.9%; in test [11] it was 83%; in test [12], 22.1%. For the same compound, the inhibition in test [13] amounted to 69.2%; in [14], 0.6%; in test [15], 4.54%; in test [16], 3.32%; in [17] it was 3.58%; in test [18] it was 3.26%. Moreover, the values for the inhibition in [19] and in test [20] were 4.23% and 2.02%, respectively.

Regarding `CCS(=O)(=O)c1ccc(OC)c(Nc2ncc(-c3cccc(OC)c3)o2)c1`, the inhibition in test [1] is 0.96%; in [2], -0.8%; in [3], -0.55%; in [4] it was 0.94%; in test [5] it was -0.22%; in test [6] it was 6.26%. Also, the inhibition came out at 28.6% in [7]; 8.33% in test [8]; 31.2% in test [9]; 0.69% in test [10]; 9.22% in test [11]; 1.15% in test [12]. Further, the inhibition in [13] is -0.25%; in test [14] it was 1.31%; in [15] it was -3.49%; in [16], 1.44%; in test [17], 6.31%; in test [18] it was 2.59%. The inhibition in test [19] worked out at 6.2%; in test [20], 1.91%.

As to `ON=C1CCc2cc(-c3nc(C4CCNCC4)[nH]c3-c3ccncc3)ccc21`, the inhibition is 2.02% in [1]; -0.74% in [2]; -1.33% in test [3]; -0.32% in test [4]; -1.28% in [5]; -0.24% in [6]. The inhibition in [7] was 0.92%; in test [8], -6.05%; in test [9], 3.25%; in test [10] it was 0.4%; in test [11], 1.68%; in test [12], 0.96%. Moreover, the inhibition in test [13] was 0.73%; in test [14], -0.31%; in [15], -0.97%; in [16], -0.25%; in test [17], 8.55%; in test [18], 0.25%. Besides, the figures for the inhibition in test [19] and in test [20] were 1.66% and 1.32%, respectively.

As for `OCc1ccc(-c2nc(-c3ccccn3)c(-c3ccc4c(c3)OCO4)[nH]2)cc1`, the inhibition in test [1] is 1.41%; in test [2] it was -1.14%; in [3] it was -3.44%; in test [4], 1.17%; in test [5] it was -0.12%; in [6], 9%. For the same compound, the inhibition in [7] came to 5.84%; in [8], 8.76%; in test [9], 7.48%; in test [10], 2.36%; in test [11], 4.95%; in test [12], 3.19%. Further, the inhibition in [13] is 1.78%; in [14], 0.7%; in [15] it was -1.56%; in [16] it was 9.48%; in [17] it was 43.3%; in test [18], 4.27%. For the same compound, the inhibition came out at 5.16% in [19] and 3.01% in test [20].
